{"source": "PubChem BioAssay AID651899", "about": "(Broad Institute, 2012)", "note": "Entries with a potency or affinity are not part of this list. Unmarked numbers belong to inactive results. How the calls were made is not given here."}
{"assay": "HEK293 cell viability loss – plate reader, cherry-pick, cytotoxicity control, dose response (AID 651899);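 further: cells exposed to compound for 48 hours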", "settings": "series mostly up to 26 µM; activity change, negative = cytotoxicity: at the top concentration"}
{"compound": "O=C(Nc1ccccc1)N1CCN(Cc2ccc3c(c2)OCO3)CC1", "activity change, negative = cytotoxicity": "9.86%"}
{"compound": "Cc1ccccc1S(=O)(=O)NCC[C@H]1CC[C@@H](NC(=O)Nc2cccc(F)c2)[C@H](CO)O1", "activity change, negative = cytotoxicity": "-4.64%"}
{"compound": "Cc1ccc(-c2nn(CCC(=O)Nc3cccnc3)c(=O)c3ccccc23)cc1", "activity change, negative = cytotoxicity": "-16.1%"}
{"compound": "Cc1cc(C)n2nc(C(=O)Nc3cccnc3)nc2n1", "activity change, negative = cytotoxicity": "-21.4%"}
{"compound": "CC(=O)c1ccc(NC(=O)COC(=O)Cc2ccsc2)cc1", "activity change, negative = cytotoxicity": "10.6%"}
{"compound": "C[C@@H]1CN([C@H](C)CO)C(=O)Cc2cc(NC(=O)Cn3cnnn3)ccc2O[C@H]1CN(C)Cc1ccc2c(c1)OCO2", "activity change, negative = cytotoxicity": "0.316% [at 23.5 µM]"}
{"compound": "O=C(CN1C(=O)/C(=C/c2cccc(Br)c2)SC1=S)Nc1cccnc1", "activity change, negative = cytotoxicity": "29.1%"}
{"compound": "CC(=O)c1ccc(C(=O)N2CCCC(CO)(Cc3ccccc3C)C2)s1", "note": "(stereo unspecified)", "activity change, negative = cytotoxicity": "-20.1%"}
{"compound": "CC(=O)CSc1nnc(CSc2ncccn2)n1C1CCCCC1", "activity change, negative = cytotoxicity": "10.1%"}
{"compound": "Cc1cccc(-n2c(SCC(=O)N(C)C3CCS(=O)(=O)C3)nc3ccccc3c2=O)c1C", "note": "(stereo unspecified)", "activity change, negative = cytotoxicity": "5.58%"}
{"compound": "C/C=C/c1ccc2c(c1)O[C@@H](CN(C)C(=O)Nc1ccccc1)[C@H](C)CN([C@H](C)CO)S2(=O)=O", "activity change, negative = cytotoxicity": "-9.85%"}
{"compound": "CN1c2ccc(-c3cccc(F)c3)cc2[C@H]2[C@H](CCN2C(=O)c2ccncc2)[C@H]1CO", "activity change, negative = cytotoxicity": "5.32%"}
{"compound": "O=C1CCCc2c1cc(C(=O)NCc1ccco1)c(=O)n2-c1ccc(Cl)cc1", "activity change, negative = cytotoxicity": "0.469%"}
{"compound": "CC(=O)c1ccc(NC(=O)C2CC(=O)N(Cc3ccccc3)C2)cc1", "note": "(stereo unspecified)", "activity change, negative = cytotoxicity": "-18.9%"}
{"compound": "O=C(Nc1ccc(N2CCOCC2)c(Cl)c1)c1cccnc1", "activity change, negative = cytotoxicity": "4.74%"}
{"compound": "O=C(N[C@H]1CC[C@@H](CCn2cc(-c3cccnc3)nn2)O[C@H]1CO)c1ccccc1F", "activity change, negative = cytotoxicity": "3.59%"}
{"compound": "COc1cc(-c2n[nH]c(=S)n2C(C)c2ccccc2)cc(OC)c1OC", "note": "(stereo unspecified)", "activity change, negative = cytotoxicity": "29.1%"}
{"compound": "O=C(Nc1ccc2nccnc2c1)c1cnccn1", "activity change, negative = cytotoxicity": "-15.9%"}
{"compound": "Cc1ccc(Cc2c(C)nc3nc(SCC(=O)NCCN4CCOCC4)nn3c2C)cc1", "activity change, negative = cytotoxicity": "-21.5%"}
{"compound": "O=C(Nc1ccc(F)c(Cl)c1)C1CCCN(c2cnccn2)C1", "note": "(stereo unspecified)", "activity change, negative = cytotoxicity": "17.6%"}
{"compound": "O=C(Nc1cccnc1)c1cc2nc(C3CC3)cc(C(F)(F)F)n2n1", "activity change, negative = cytotoxicity": "10.3%"}
{"compound": "Cc1ccc(NCc2nnc(SCC(=O)N3CCc4ccccc43)n2C)cc1", "activity change, negative = cytotoxicity": "-21.8%"}
{"compound": "COC(=O)c1c(C(=O)OC)c(-c2ccc(F)cc2)n2c1CS(=O)C2", "note": "(stereo unspecified)", "activity change, negative = cytotoxicity": "-8.64%"}
{"compound": "CC(=O)c1ccc(C(=O)N2CCCC(C(=O)c3ccc(Cl)cc3)C2)s1", "note": "(stereo unspecified)", "activity change, negative = cytotoxicity": "-0.878%"}
{"compound": "CS(=O)(=O)N1[C@H](C(=O)NCc2ccncc2)[C@@H](CO)[C@@H]2Cn3c(ccc(C4=CCCCC4)c3=O)[C@@H]21", "activity change, negative = cytotoxicity": "15.1% [at 12 µM]"}
{"compound": "CN1CCCC1CCOC(C)(c1ccccc1)c1ccc(Cl)cc1", "note": "(stereo unspecified)", "activity change, negative = cytotoxicity": "18.1%"}
{"compound": "N#Cc1ccc(-c2ccc3c(c2)[C@@H]2[C@@H](CCN2C(=O)c2ccc(F)cc2)[C@@H](CO)N3)cc1", "activity change, negative = cytotoxicity": "14.8%"}
{"compound": "COC(=O)c1sc(N)c(C(=O)OC)c1CSc1nnc(-c2ccccc2Cl)n1C", "activity change, negative = cytotoxicity": "17.1%"}
{"compound": "O=C1CCCc2c1cc(C(=O)NCCCN1CCOCC1)c(=O)n2-c1ccc(Cl)cc1", "activity change, negative = cytotoxicity": "-31.2%"}
{"compound": "CC(=O)c1ccc(C(=O)N2CCCC(Nc3ccc(C(C)C)cc3)C2)s1", "note": "(stereo unspecified)", "activity change, negative = cytotoxicity": "8.11%"}
{"compound": "COCCNC(=O)C[C@H]1CC[C@@H]2[C@@H](COc3ccc(NC(=O)Nc4cccc(F)c4)cc3C(=O)N2C)O1", "activity change, negative = cytotoxicity": "3.73% [at 23.5 µM]"}
{"compound": "CN1c2ccc(-c3cccc(F)c3)cc2[C@H]2[C@H](CCN2C(=O)C2CC2)[C@H]1CO", "activity change, negative = cytotoxicity": "29% [at 12 µM]"}
{"compound": "COc1ccccc1S(=O)(=O)N1CC[C@@H]2[C@H](CO)Nc3ccc(-c4cccc(C#N)c4)cc3[C@@H]21", "activity change, negative = cytotoxicity": "16%"}
{"compound": "Cc1c(NC(=O)c2cc3ccccc3o2)cccc1-n1cnnn1", "activity change, negative = cytotoxicity": "-12.2%"}
{"compound": "CCc1c(C(=O)NCCc2ccc(OC)c(OC)c2)[nH]c(C)c1C(C)=O", "activity change, negative = cytotoxicity": "-19.5%"}
{"compound": "COc1ccc(C(=O)Nc2cccc(NC(=O)c3cccs3)c2)cc1", "activity change, negative = cytotoxicity": "6.74%"}
